Screening results (PubChem)
Pf Dd2 inh: blocks in vitro growth of P. falciparum Dd2; Potency, µM (titrated, usually from 28.9 µM), for the others: at the top dose activity, negative = inhibition, most hits filed as inhibitors; hit rate 4.3% among 120,000; AID 1347417; P. falciparum Dd2 growth, SYBR Green, 72 h; active = well fitted inhibition curve with a large enough effect;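 also: plate controls were DMSO vehicle for no effect and reference drug for full effect; nearly all actives have a fitted effect of over 65% in size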
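Readout: SYBR Green fluorescence, 485 nm excitation, 535 nm emission, after ~16 h lysis at 37C. Before that, Dd2-infected red cells (2.5% hematocrit) grew 72 h with compound, 29 uM top final concentration.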
* = called active by the depositor; i = inactive; ! = not confirmed by another sample; [ ] = dose if it differs, or a comment. The sample as a whole holds a higher share of hits than the screen did. Potency is read from the fitted curve at half-maximal effect.

SMILES	Pf Dd2 inh
CC(C)Cc1cc(C(=O)N2CCOCC2CC(=O)N2CC=CC2)nc(=O)[nH]1 (centres undefined)	5%
NC(=O)C1CCN(CC[C@H]2CN(C(=O)Cc3ccccc3)CC[C@H]2CC(=O)O)CC1	-3%[44.1 µM]
CCn1ccc(C(=O)N2CCCCCCNC(=O)[C@@H]3C[C@@H](c4nc(Cc5ccccc5)no4)C[C@@H]32)n1	-5%
O=C(Nc1ccccc1)N1CCC(Oc2ncccc2C(=O)N2CCOCC2)C1 (centres undefined)	16%
COc1ccc(CNC(=O)C2CCN(c3nnc(C)c4c(C)n(-c5ccc(C)cc5)nc34)CC2)cc1	7.9µM*
Cc1cccc(C(=O)NCc2nnc3cc(-c4nc(C(C)C)no4)ccn23)c1	10µM*
Cc1cc(C)c(CNC(=O)c2cc(-c3ccccc3F)cc3c2OCCN3C(C)C)c(=O)[nH]1	-13%
c1cnc2c(-n3nc(C4CCOCC4)nc3C3CC3)cccc2c1	2%
Cc1cc(CN2C[C@@H](CO)[C@H](C(=O)NC3CC3)C2)n(C)n1	5%
CN1CCN(C(=O)c2cnn(-c3cccc(F)c3)c2C2CCN(C(=O)OC(C)(C)C)CC2)CC1	22%
CCOCCCNC(=O)N1CC(Oc2cccc(-c3nc(C)no3)c2)C1	5%[5.79 µM]
O=C(NCCc1ccccc1)c1ccc(CSc2nc3ccncc3n2Cc2cccc(F)c2)cc1	4.5µM*
CNC(=O)[C@@H]1C[C@@H](O)CN1C1CCN(C(=O)C2CCCCC2)CC1	1%
COc1ccc(NC(=O)c2cc(CN3CCCC3)on2)cc1Cl	458%[5.79 µM]
c1cc2nnc(C3CC3)n2nc1N1CCCC1	19%
Cn1c(=O)n([C@H]2CCCN(C(=O)Nc3ccc(F)cc3F)C2)c2ncccc21	i
COCc1nc2nc(-c3ccccc3)c(-c3cccnc3)cc2n1C	-6%[44.1 µM]
Cc1ccn2c(Nc3ccccc3C)c(-c3ccccc3)nc2c1	i
CN(C(=O)CSc1nc2ccc(NC(=O)c3cccc(F)c3)cc2s1)c1ccccc1	-15%
O=C(Cn1nc2c(cc1=O)CCCC2)N1CCN(c2ccc(C(F)(F)F)cn2)CC1	6%
CNC(=O)CCn1ncc2cc(OC3CCc4cccc(-c5ccc(O)c(F)c5)c43)ccc21 (centres undefined)	i
O=C(NCc1ccco1)NC1CC(=O)N(CCCc2ccccc2)C1 (centres undefined)	-5%
C[C@H]1[C@@H]2[C@H]3OC(=O)[C@@H](C)[C@@H]3CC[C@@]2(C)CC[C@@H]1NC(=O)c1ccncc1	i
CC(=O)N[C@H]1CN(C(=O)c2ccccc2C(F)(F)F)C[C@@H]1C1CC1	-6%
COCCn1cnc2ccc(-c3cccnc3OC)nc2c1=O	i
SMILES	Pf Dd2 inh
COc1ccc(-c2cc(C(F)(F)F)nc(SCCC(=O)Nc3c(C)cccc3C)n2)cc1	-23%
COc1ccccc1CN1C(=O)C(=O)c2cccc(C)c21	29%
CC(CCc1ccccc1)NC(=O)Cn1ncc2c3ccccc3n(Cc3ccccc3F)c2c1=O (centres undefined)	-16%
CCCNC(=O)Cc1ccc(N(Cc2ccc(OC)cc2)C(=O)c2ccco2)cc1	i
CC(=O)NC1(C)CCN(Cc2ccccc2-c2cccc(C(C)=O)c2)C1 (centres undefined)	i
COc1ccc(-c2cc(C(F)(F)F)nc(SCCC(=O)Nc3ccccc3F)n2)cc1	28%
COC[C@@H]1CN(c2cnccn2)C[C@H]1C(=O)NCC1CC1	-3%
COc1cccc(COC2CN(CC(C)C)C(=O)CN(C(=O)c3snnc3C)C2)c1 (centres undefined)	-11%
O=S1(=O)c2ccccc2N(Cc2ccccc2)c2ccccc21	i
COc1ccc2[nH]cc(CCNC(=O)C3CC(=O)N(c4n[nH]c5cccc(F)c45)C3)c2c1 (centres undefined)	i
COc1cccc(C(=O)N2C(C(=O)N3CCOCC3)COC23CCN(C(=O)CC(C)(C)C)CC3)c1 (centres undefined)	-5%
CSc1ccccc1OCc1cc(C(=O)NCCN2CCCCC2CO)no1 (centres undefined)	11µM*
O=C(c1cnc2c(c1)N([S+](=O)([O-])c1cccnc1)CCC2)N1CCN(Cc2ccccc2)CC1	6%
N[C@@H]1CC[C@H](C(=O)Nc2ccc(CC(=O)N3CCCC3)cc2)C1	5%
O=C(CC1N=C2c3ccccc3N=C(SCc3ccccc3F)N2C1=O)NCc1cccs1 (centres undefined)	i
CN(C)c1ccc(C(=O)N2CC[C@@H](CC(=O)O)[C@@H](CCN3CCN(c4ccc(F)cc4)CC3)C2)cc1	2%
COCc1nc(CCNC(=O)c2ccc(OC)nc2)no1	5%
COc1ccc(OCC(O)Cn2c(=N)n(CCN3CCCCC3)c3ccccc32)cc1 (centres undefined)	7.9µM*
Cc1ccc(-c2nc3c(c(SCC(=O)N4CCCCC4)n2)Cc2cc(C)ccc2O3)cc1	-22%
O=C(COc1cccc(-c2nnc3n2CCCC3)c1)NCc1ccc(F)cc1	-9%
Cc1ccc2nc(C3CCCN(CC4CCCC4)C3)[nH]c(=O)c2c1 (centres undefined)	8.9µM*!
Cn1cc(C2c3nccn3CCCN2C(=O)c2ncccc2F)cn1 (centres undefined)	3%
Cc1noc(C)c1S(=O)(=O)N1CCCC(Cn2c(C3CC3)nc3cccnc32)C1 (centres undefined)	i
CCOc1ccc(N2C(=O)N(Cc3ccc(C)cc3C)c3ccccc3S2(=O)=O)cc1	10µM*
Cc1noc(C)c1S(=O)(=O)N1CCCCCCNC(=O)CC1	4%
SMILES	Pf Dd2 inh
CC[C@H]1CN(C(C)=O)CC[C@H]1CC(=O)NCCOC	-19%[44.1 µM]
COc1ccc(-c2noc(-c3cccn3CC(=O)Nc3ccc(F)c(F)c3)n2)cc1F	2.8µM*
CN1CCN(C(CNC(=O)C(=O)Nc2cccc(Cl)c2)c2ccc3c(c2)OCO3)CC1 (centres undefined)	7.1µM*
Cc1ccccc1CN1CCN2C(=O)N(Cc3cccnc3)C[C@H]2C1	14%[44.1 µM]
CN1CCC(OC2CCN(C(=O)c3ccc(Br)o3)CC2)CC1	122%
c1ccc(-c2ccc3ncc(Nc4ccc(N5CCOCC5)cc4)n3n2)cc1	-17%[44.1 µM]
NCc1ccc(-c2ccccn2)cc1	-18%[44.1 µM]
Cc1ccn2c(Nc3ccc4c(c3)OCCO4)c(-c3ccccc3O)nc2c1	11µM*
O=C(NC1CCCCC1)c1ccc2c(c1)sc1nc(-c3ccccc3)cn12	i
CC(C)N[C@H]1C[C@@H](Cc2cc(COc3ccccc3)on2)C1(C)C	11µM*
COc1ccc(CN2CCC3(CC2)CNc2ccccc2[S+](=O)([O-])N3)cc1	i
COCCC1(CO)CCCN(Cc2ccc(C#N)cc2)C1 (centres undefined)	-15%
CCCn1nccc1S(=O)(=O)N[C@@H]1CCOC[C@H]1Oc1ccccn1	-5%
COc1cccc(CN2CC[C@H]3COC(=O)N3c3cc(C)ccc3C2)c1	1%[44.1 µM]
Cc1sc2cc(C(=O)NCc3cccnc3)[nH]c2c1CN1CCCCC1	i
COc1ccccc1CC(=O)N1CCCc2ncc(C(=O)N3CCC(OC)CC3)cc21	1%[44.1 µM]
CC1=C[C@@H](CNC(=O)c2ccccc2)[C@H](C(C)C)C[C@H]1Cc1nnc(-c2cncn2C)o1	-6%[44.1 µM]
COc1ccc(C(=O)c2cnc3ccc(C)cc3c2S(=O)(=O)c2ccccc2)cc1	11µM*
COc1ccc(-c2cc(-c3c(C)noc3C)c3cncn3c2)cc1	5µM*
Cc1ccc(-c2nc3ccccc3s2)cc1NC(=O)COc1ccccc1	13%
C=CCn1c(-c2cccs2)cn2cc(C(=O)NC(CC)CO)nc2c1=O (centres undefined)	1%
Cc1cn2nc(-c3nc(C4CCCN(C(=O)Cc5cccc(F)c5)C4)no3)cc2c(=O)[nH]1 (centres undefined)	4µM*
